{"source": "PubChem BioAssay (NCATS)", "note": "Several values for one entry are separate records, joined by “and”; a condition that tells them apart may be missing. Equal entries are not always repeated. Results filed as inconclusive are left out. A call without a number means that no potency is given here. The source holds several records for some structures; these can differ, active in one and inactive in another. Activity calls are given as the source filed them. Calls follow the shape of the full dose curve. Potency is read from the fitted curve at half-maximal effect."}
{"target": "Atrial natriuretic peptide receptor 1 (Homo sapiens) (UniProt P16066)", "sequence (P16066 whole entry, looked up)": "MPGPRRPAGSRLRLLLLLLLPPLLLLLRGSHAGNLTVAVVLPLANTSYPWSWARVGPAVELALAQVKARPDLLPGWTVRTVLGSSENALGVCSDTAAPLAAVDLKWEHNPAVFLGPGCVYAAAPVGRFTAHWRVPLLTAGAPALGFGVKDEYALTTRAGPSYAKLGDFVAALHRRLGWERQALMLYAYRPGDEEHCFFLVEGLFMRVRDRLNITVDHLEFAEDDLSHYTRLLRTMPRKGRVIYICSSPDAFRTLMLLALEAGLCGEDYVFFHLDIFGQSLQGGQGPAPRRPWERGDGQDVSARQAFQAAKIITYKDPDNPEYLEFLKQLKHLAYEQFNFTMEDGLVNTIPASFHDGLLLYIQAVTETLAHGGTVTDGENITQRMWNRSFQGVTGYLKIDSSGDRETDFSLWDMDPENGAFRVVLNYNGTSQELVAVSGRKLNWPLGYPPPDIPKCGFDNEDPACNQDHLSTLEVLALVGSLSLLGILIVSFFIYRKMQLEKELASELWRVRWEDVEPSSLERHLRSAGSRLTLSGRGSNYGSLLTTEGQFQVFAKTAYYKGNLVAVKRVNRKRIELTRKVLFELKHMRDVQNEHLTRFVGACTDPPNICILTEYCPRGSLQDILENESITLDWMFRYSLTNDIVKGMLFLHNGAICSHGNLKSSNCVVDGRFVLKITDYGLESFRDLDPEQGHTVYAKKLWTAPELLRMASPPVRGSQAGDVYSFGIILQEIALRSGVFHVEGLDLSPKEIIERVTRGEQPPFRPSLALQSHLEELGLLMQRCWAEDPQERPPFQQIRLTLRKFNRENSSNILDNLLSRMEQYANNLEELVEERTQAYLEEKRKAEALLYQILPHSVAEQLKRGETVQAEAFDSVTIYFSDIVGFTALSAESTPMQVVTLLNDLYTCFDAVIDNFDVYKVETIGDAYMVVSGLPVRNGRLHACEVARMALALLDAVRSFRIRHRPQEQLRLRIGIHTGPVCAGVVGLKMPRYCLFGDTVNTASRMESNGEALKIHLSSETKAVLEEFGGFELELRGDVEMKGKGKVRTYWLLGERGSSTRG", "assay": "Natriuretic polypeptide receptor (hNpr1) antagonism - Pilot CMLD screen (AID 1347052)", "conditions": "HEK293 hNpr1 GloSensor cGMP luminescence, ANP-stimulated; series mostly up to 9.22 µM", "procedure": "In order to identify small molecular compounds that inhibit the hNpr1 receptor we developed a high-throughput assay to measure inhibition of the guanylate cyclase activity of the receptor. cGMP production was measured using a circular permutated Firefly luciferase (FLuc) enzyme functionally linked to the cGMP binding domain of human phosphodiesterase 5 (GloSensor technology pGS-40F, (Fan, F. et al. 2008). The cGMP-sensor was expressed in human embryonic kidney 293 (HEK-293) cells and FLuc activity was measured after stimulation with hNrp agonist peptide. hNrp agonists activates the receptor's associated guanylyl cyclase (GC) domain producing cGMP which then binds to the GloSensor resulting in FLuc activation, the enzymatic activity of which can be measured as bioluminescence with addition of luciferin substrate.\nThis assay was initially piloted by testing with a small library of specialty compounds.\nPROTOCOL TABLES (as described by Inglese J, Shamu CE and Guy RK. 2007)\nSEQUENCE No. (e.g., 1, 2, 3, etc.); […] (e.g., Cells, Incubation, Reagent, etc.); VALUE and DESCRIPTION.\n1. Cells. Seed 1500 HEK293 cGMP-sensor cells expressing hNpr1 per well in 4uL into Greiner 1536-well white/solid bottom high base, tissue culture-treated plates.\n2. Incubation. Incubate plated cells at 37C in 5% CO2, 95% RH overnight.\n3. Reagent. Add 1uL per well GloSensor reagent from Promega (2% final concentration) or CO2 independent media vehicle control to respective columns of Greiner 1536-well plates.\n4. Incubation. Incubate plated cells at room temperature for 2 h, protect from light.\n5. Compounds. Library compounds and A-71915 control added at 23 nL per well, transferred by Pin Tool.\n6. Incubation. Incubate plated cells for 30 min. at room temperature, protect from light.\n7. Detector. GloSensor baseline pre-read luminescence measured using CCD-based camera (Viewlux).\n8. Compound. Add 1uL of hNppA peptide to 0.1 nM final concentration to stimulate hNpr1 or CO2 independent media as vehicle control.\n9. Incubation. Incubate treated cells at room temperature for 20 min., protect from light.\n10. Detector. GloSensor post-hNppA luminescence measured using CCD-based camera (Viewlux).\nNOTES (numbers refer to Sequence numbers above)\n1. HEK293 cells expressing hNpr1 and GIP/pGS-40F grown to 85-95% confluence (48-72 h) in T175 culture flasks (CO2 independent media supplemented with 10% FBS, 1% Pen/Strep antibiotics and 1 ug/mL puromycin). Trypsinize and harvest cells from T175 culture flasks and filter through 40 um cell strainer. Cells counted with Invitrogen Countess (30,000,000 - 50,000,000 cells/flask). Cells diluted to a final concentration of 375 cells/uL in CO2 independent media and a Millipore multidrop used to dispense 1500 cells per well (4uL/well) into 13 1536-well Greiner White/Solid bottom, high base tissue-culture treated (TC) plates and one Aurora 1536-well Black/Clear bottom, low base, TC plate (for visual inspection of cell health throughout the duration of the assay).\n2. Cells incubated overnight at ambient temperature, 24 h. at 37C in 95% RH incubator protected from light, covered with metal lid with gas-exchange holes.\n3. Prepare GloSensor Reagent (Promega): Reconstitute GloSensor luciferase substrate by adding 8.2mL Hepes buffer to 250mg substrate, mix well, protect from light and stored at -80C. Prepare a fresh 12% GloSensor solution in CO2 independent supplemented plating media (see above). Mix well and store at ambient temperature, protected from light. 1uL 12% GloSensor Luciferase Reagent added (2% final concentration) to respective columns of 13 x 1536-well Greiner plate with BioRaptr, 1uL CO2 independent plating media added to respective columns as vehicle control with BioRaptr.\n4. Cells incubated for 2 h. at ambient temperature, protected from light with metal lid with gas-exchange holes.\n5. A-71915 stock solution prepared (10 mM in DMSO). […]"}
{"smiles": "COc1ccc2c(c1)C(=O)[C@H](OC(=O)Nc1cc(OC)c(OC)c(OC)c1)[C@@H](c1ccc(OC)c(Br)c1)O2", "Potency": "inactive"}
{"smiles": "COC[C@@H](OC(C)=O)[C@H]1OCc2ccccc2[C@H]1C=Cc1ccccc1", "Potency": "inactive"}
{"smiles": "COc1cccc([C@H]2Oc3ccc(OC)cc3C(=NOC[C@@H](C)[C@H](OCc3ccccc3)C(C)C)[C@H]2O)c1", "Potency": "inactive"}
{"smiles": "CCN1C(=NCc2ccc(OC)cc2)NC(c2cccc(C(F)(F)F)c2)C(C(=O)OC)=C1C", "note": "(stereo not given)", "Potency": "inactive"}
{"smiles": "COC(=O)[C@H](Cc1ccccc1)NC(=O)O[C@H]1C(=O)c2ccc(OC)cc2O[C@@H]1c1ccc2c(c1)OCO2", "Potency": "inactive"}
{"smiles": "CC(=O)C1=C(C)N(Cc2ccccc2)C(=O)NC1c1ccco1", "note": "(stereo not given)", "Potency": "inactive"}
{"smiles": "COC(=O)N1C2CC3(C)CC(=O)CC1(C)C3c1ccccc12", "note": "(stereo not given)", "Potency": "inactive"}
{"smiles": "COc1ccc([C@]23Cc4ccccc4[C@H](O2)C2=C(CC(C)(C)CC2=O)O3)cc1", "Potency": "inactive"}
{"smiles": "C[C@@H]1CC2=CCCC2[C@]2(O1)C(=O)N(Cc1ccc(Br)cc1)c1cccc(Br)c12", "note": "(stereo not given in full)", "Potency": "inactive"}
{"smiles": "COC(=O)N1C(C)=Cc2ccccc2C1CC(C)=CC(C)=O", "note": "(stereo not given)", "Potency": "inactive"}
{"smiles": "CCN1C(=NCc2ccc3c(c2)OCO3)NC(c2ccccc2)C(C(=O)OC)=C1C", "note": "(stereo not given)", "Potency": "inactive"}
{"smiles": "C[C@@H]1C=CCC(=O)N[C@@H](c2ccccc2)[C@H](C)C=CCC(=O)N[C@@H]1c1ccccc1", "Potency": "inactive"}
{"smiles": "COC(=O)C1=NOC2(C=C(Br)C(OC)=C(Br)C2=O)C1", "note": "(stereo not given)", "Potency": "inactive"}
{"smiles": "CCN1C(=O)NC(c2cccs2)C(C(=O)OC)=C1C", "note": "(stereo not given)", "Potency": "inactive"}
{"smiles": "C[C@H]1COC(=O)[C@H](Cc2ccccc2)NC(=O)[C@@H](C)COC(=O)[C@H](Cc2ccccc2)NC1=O", "Potency": "inactive"}
{"smiles": "COC(=O)N1C(C=CC=Cc2ccc(OC)cc2)=Cc2ccccc2C1CC(C)=O", "note": "(stereo not given)", "Potency": "inactive"}
{"smiles": "C=CCOC(=O)C(C(C)=O)[C@@H](NC(=O)OC)c1cccs1", "note": "(stereo not given in full)", "Potency": "inactive"}
{"smiles": "COC[C@@H](O)[C@H]1OCc2ccccc2[C@H]1C=Cc1ccccc1", "Potency": "inactive"}
{"smiles": "C=CCOC(=O)N[C@H](C(C(=O)OC)=C(C)NCc1ccccc1)c1cccc(C(F)(F)F)c1", "Potency": "inactive and 1.33 µM (active)"}
{"smiles": "COC(=O)NC(C=Cc1ccccc1)C(C(C)=O)C(=O)OC", "note": "(stereo not given)", "Potency": "inactive"}
{"smiles": "COC[C@H]1O[C@H](c2ccccc2)C=C[C@H]1OCc1cccc(Br)c1", "Potency": "inactive"}
{"smiles": "O=C(NN=C1C[C@@H](O)[C@H](O)[C@H]2[C@@H]3C(=O)N(Cc4ccc5c(c4)OCO5)C(=O)[C@@H]3CC[C@H]12)OCc1ccccc1", "Potency": "inactive"}
{"smiles": "CCCCCCCc1cc2ccccc2c2c(C(=O)OC)c(C(=O)OC)c(C(=O)OC)n12", "Potency": "inactive"}
{"smiles": "C=CCOC(=O)[C@H](O)[C@@H](O)C(=O)OCC=C", "Potency": "inactive"}
{"smiles": "CC(=O)OC[C@H]1O[C@@H](ON=C2C[C@@H](O)[C@@H](O)[C@@H]3[C@H]4C(=O)N(Cc5ccccc5)C(=O)[C@@H]4CC[C@@H]23)[C@H](OC(C)=O)[C@@H](OC(C)=O)[C@H]1OC(C)=O", "Potency": "inactive"}
{"smiles": "CCN1C(=O)NC(c2cccc(F)c2)C(C(=O)OC)=C1C", "note": "(stereo not given)", "Potency": "inactive"}
{"smiles": "COCC(=O)C(C(=O)OC)[C@H](CCc1ccccc1)NC(=O)OC", "note": "(stereo not given in full)", "Potency": "inactive"}
{"smiles": "CC12C=C(C=Cc3ccc(Br)cc3)C(C)(C1)[C@H](c1ccc(Br)cc1)CC2=O", "note": "(stereo not given in full)", "Potency": "inactive"}
{"smiles": "COC(=O)C1=C2C=C(C)CC(C)N2C(=O)NC1c1ccccc1", "note": "(stereo not given)", "Potency": "inactive"}
{"smiles": "OC[C@H]1O[C@H](c2ccccc2)C=C[C@H]1O", "Potency": "inactive"}
{"smiles": "C=CCCCN1C=C(C(=O)OCC)C(c2ccccc2)NC1=O", "note": "(stereo not given)", "Potency": "inactive"}
{"smiles": "COC(=O)C1=C(C(=O)OC)[C@@H]2Nc3ccccc3[C@@]23C[C@@H](C(=O)OC)N(C(=O)N2CCNC2=O)C3=N1", "Potency": "inactive"}
{"smiles": "CCN1C(=S)NC(c2cccc(F)c2)C(C(=O)OC)=C1C", "note": "(stereo not given)", "Potency": "inactive"}
{"smiles": "COc1ccc2c(c1)[C@@H](NC(=O)C(F)(F)F)[C@@H]1CCCC[C@]21c1ccccc1", "Potency": "inactive"}
{"smiles": "C#CCCCON=C1C[C@@H](O)[C@@H](O)[C@@H]2[C@H]3C(=O)N(C(C)(C)C)C(=O)[C@@H]3CC[C@H]12", "Potency": "inactive"}
{"smiles": "CC(=O)C1=C(C)N(Cc2ccccc2)C(=O)NC1c1ccc(Br)cc1", "note": "(stereo not given)", "Potency": "inactive"}
{"smiles": "COC(=O)CC1c2ccccc2C(Cc2ccc(OC)cc2)=C(C)N1C(=O)OC", "note": "(stereo not given)", "Potency": "inactive"}
{"smiles": "CCN1C(=NCc2cc(OC)c(OC)c(OC)c2)NC(c2cccc(C(F)(F)F)c2)C(C(=O)OC)=C1C", "note": "(stereo not given)", "Potency": "inactive"}
{"smiles": "CC(C)OC(=O)[C@H](C)NC(=O)N1CCc2nc(COc3ccccc3)c3c(c2C1)CO[C@@H](C)C3", "Potency": "inactive"}
{"smiles": "CCOC(=O)CN1C(=O)NC(c2ccc(Br)cc2)C(C(C)=O)=C1C", "note": "(stereo not given)", "Potency": "inactive"}
